Results on 4 compounds are retold here after ChEMBL document CHEMBL1961873, “Compounds: GSK PKIS; Assays: Nanosyn kinase panel” (2012).

The target in assay [1] is T1, Serine/threonine-protein kinase Nek9 (Homo sapiens) (UniProt Q8TD19).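 Note: each value is a mean percent inhibition of NEK9.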
T1 sequence (whole entry): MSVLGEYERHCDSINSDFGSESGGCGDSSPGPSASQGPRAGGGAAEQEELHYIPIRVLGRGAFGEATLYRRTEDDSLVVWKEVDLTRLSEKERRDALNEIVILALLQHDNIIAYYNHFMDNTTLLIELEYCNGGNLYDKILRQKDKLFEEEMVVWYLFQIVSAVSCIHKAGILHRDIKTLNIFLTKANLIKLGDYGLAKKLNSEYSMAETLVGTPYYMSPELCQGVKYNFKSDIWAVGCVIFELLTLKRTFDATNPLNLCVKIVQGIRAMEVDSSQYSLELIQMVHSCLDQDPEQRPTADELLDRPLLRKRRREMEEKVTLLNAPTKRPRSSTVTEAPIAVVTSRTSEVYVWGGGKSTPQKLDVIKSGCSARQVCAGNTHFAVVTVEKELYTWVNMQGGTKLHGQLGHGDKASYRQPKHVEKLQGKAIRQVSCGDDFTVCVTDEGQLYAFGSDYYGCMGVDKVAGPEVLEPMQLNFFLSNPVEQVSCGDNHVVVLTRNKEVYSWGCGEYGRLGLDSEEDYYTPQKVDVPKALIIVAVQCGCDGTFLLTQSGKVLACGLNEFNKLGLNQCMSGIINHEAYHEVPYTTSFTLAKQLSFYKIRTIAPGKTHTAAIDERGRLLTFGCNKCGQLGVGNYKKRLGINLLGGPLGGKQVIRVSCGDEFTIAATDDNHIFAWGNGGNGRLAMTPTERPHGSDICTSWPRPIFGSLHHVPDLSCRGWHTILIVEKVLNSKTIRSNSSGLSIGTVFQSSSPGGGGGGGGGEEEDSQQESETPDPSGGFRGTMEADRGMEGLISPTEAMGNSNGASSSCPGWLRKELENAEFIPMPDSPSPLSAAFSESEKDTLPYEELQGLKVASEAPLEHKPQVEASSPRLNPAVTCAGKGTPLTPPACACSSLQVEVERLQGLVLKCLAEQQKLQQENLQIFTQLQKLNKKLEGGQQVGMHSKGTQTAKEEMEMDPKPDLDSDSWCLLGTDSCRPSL
Conditions: at 1 µM.

Assay [2] has as its target Serine/threonine-protein kinase PLK1 (Homo sapiens) (UniProt P53350). The following applies: at 0.1 µM.
For assay [3] the target is unchanged. The following applies: at 1 µM.
For assay [4], the target named is T2, Dual specificity protein kinase TTK (Homo sapiens) (UniProt P33981).
T2 sequence (whole entry): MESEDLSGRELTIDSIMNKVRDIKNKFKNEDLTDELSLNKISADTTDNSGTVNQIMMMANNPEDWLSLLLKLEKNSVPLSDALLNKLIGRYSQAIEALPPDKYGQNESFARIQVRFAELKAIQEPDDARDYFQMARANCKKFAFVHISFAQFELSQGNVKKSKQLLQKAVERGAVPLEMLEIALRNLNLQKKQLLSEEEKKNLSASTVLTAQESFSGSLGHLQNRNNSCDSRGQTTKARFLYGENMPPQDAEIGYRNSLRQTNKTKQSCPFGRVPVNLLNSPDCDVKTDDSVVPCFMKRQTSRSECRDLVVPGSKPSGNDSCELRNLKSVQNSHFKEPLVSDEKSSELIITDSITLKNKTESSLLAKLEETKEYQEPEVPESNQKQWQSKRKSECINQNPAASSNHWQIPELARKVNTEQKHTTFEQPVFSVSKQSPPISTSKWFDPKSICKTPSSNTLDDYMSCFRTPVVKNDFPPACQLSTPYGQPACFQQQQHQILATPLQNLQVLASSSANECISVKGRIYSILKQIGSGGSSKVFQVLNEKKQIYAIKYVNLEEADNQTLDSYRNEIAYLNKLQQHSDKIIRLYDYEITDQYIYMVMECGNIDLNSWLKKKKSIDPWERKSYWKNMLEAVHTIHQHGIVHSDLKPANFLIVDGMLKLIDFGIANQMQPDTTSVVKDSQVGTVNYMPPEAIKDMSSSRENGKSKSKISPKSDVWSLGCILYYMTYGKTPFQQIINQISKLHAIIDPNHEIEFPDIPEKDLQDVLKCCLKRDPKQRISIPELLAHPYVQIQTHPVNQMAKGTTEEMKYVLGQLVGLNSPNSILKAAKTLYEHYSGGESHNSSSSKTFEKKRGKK
The following applies: at 0.1 µM.

In assay [5] the test system is T3, Receptor-type tyrosine-protein kinase FLT3 (Homo sapiens), P36888 [D835Y].
T3 sequence (whole entry): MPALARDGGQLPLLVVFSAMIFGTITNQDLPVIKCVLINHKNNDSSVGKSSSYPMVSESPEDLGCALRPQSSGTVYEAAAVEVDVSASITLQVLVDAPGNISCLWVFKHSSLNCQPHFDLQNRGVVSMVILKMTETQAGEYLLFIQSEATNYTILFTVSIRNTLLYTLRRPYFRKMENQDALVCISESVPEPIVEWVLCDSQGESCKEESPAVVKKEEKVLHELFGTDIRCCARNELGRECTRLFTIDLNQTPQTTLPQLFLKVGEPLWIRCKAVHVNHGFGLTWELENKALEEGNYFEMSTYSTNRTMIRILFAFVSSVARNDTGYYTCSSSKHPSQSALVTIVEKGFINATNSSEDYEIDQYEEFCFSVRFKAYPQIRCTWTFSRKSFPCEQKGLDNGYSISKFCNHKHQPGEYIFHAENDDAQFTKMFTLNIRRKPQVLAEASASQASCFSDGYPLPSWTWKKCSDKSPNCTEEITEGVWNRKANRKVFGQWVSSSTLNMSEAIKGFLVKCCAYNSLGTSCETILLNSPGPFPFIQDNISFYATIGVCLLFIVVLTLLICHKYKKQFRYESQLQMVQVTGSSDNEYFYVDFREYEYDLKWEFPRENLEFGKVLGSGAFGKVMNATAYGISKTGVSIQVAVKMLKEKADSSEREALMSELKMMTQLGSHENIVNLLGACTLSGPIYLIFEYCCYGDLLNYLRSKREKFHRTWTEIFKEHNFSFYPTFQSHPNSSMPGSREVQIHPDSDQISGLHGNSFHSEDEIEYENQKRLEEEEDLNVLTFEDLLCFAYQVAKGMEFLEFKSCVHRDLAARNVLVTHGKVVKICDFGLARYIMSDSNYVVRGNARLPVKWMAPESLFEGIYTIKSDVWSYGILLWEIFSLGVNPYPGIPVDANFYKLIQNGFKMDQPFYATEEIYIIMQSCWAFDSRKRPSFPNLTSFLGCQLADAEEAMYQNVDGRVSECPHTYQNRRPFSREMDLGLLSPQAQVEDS
The following applies: at 1 µM.

In assay [6] the target is Vascular endothelial growth factor receptor 3 (Homo sapiens) (UniProt P35916). The following applies: at 0.1 µM.
Assay [7] shares this target. The following applies: at 1 µM.
Assay [8] has as its target Macrophage colony-stimulating factor 1 receptor (Homo sapiens) (UniProt P07333). Conditions: at 0.1 µM.
Assay [9] shares this target. Conditions: at 1 µM.
In assay [10] the target is Tyrosine-protein kinase Fyn (Homo sapiens) (UniProt P06241). The following applies: at 0.1 µM.
Assay [11] shares this target. The following applies: at 1 µM.
The target in assay [12] is Tyrosine-protein kinase HCK (Homo sapiens) (UniProt P08631). Conditions: at 0.1 µM.
Assay [13] has the same target. The following applies: at 1 µM.
Assay [14] deals with Insulin-like growth factor 1 receptor (Homo sapiens) (UniProt P08069). The following applies: at 0.1 µM.
Assay [15] has the same target. Conditions: at 1 µM.
Assay [16] addresses Insulin receptor (Homo sapiens) (UniProt P06213). Conditions: at 0.1 µM.
Assay [17] shares this target. The following applies: at 1 µM.
Assay [18] deals with Insulin receptor-related protein (Homo sapiens) (UniProt P14616). The following applies: at 0.1 µM.
Assay [19] has the same target. The following applies: at 1 µM.
Assay [20] addresses T4, Tyrosine-protein kinase ITK/TSK (Homo sapiens) (UniProt Q08881).
T4 sequence (whole entry): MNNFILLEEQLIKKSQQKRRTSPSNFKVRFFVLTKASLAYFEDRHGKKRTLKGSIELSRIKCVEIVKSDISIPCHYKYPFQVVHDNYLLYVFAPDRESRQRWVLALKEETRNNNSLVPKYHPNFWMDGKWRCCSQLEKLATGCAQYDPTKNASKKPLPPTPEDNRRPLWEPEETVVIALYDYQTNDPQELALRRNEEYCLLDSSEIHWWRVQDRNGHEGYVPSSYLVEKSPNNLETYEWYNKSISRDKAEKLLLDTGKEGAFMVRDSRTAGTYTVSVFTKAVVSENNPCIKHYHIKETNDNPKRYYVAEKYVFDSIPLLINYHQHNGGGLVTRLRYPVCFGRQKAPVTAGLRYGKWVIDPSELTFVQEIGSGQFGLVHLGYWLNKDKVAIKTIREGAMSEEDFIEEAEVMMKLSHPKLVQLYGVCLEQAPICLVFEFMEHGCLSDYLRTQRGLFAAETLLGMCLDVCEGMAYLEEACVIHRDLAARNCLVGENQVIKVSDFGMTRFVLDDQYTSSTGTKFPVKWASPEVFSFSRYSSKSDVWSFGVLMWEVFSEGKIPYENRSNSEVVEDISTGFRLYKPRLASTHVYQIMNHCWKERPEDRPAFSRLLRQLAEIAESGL
Conditions: at 0.1 µM.

Sequence of Macrophage colony-stimulating factor 1 receptor (Homo sapiens) (P07333 whole entry): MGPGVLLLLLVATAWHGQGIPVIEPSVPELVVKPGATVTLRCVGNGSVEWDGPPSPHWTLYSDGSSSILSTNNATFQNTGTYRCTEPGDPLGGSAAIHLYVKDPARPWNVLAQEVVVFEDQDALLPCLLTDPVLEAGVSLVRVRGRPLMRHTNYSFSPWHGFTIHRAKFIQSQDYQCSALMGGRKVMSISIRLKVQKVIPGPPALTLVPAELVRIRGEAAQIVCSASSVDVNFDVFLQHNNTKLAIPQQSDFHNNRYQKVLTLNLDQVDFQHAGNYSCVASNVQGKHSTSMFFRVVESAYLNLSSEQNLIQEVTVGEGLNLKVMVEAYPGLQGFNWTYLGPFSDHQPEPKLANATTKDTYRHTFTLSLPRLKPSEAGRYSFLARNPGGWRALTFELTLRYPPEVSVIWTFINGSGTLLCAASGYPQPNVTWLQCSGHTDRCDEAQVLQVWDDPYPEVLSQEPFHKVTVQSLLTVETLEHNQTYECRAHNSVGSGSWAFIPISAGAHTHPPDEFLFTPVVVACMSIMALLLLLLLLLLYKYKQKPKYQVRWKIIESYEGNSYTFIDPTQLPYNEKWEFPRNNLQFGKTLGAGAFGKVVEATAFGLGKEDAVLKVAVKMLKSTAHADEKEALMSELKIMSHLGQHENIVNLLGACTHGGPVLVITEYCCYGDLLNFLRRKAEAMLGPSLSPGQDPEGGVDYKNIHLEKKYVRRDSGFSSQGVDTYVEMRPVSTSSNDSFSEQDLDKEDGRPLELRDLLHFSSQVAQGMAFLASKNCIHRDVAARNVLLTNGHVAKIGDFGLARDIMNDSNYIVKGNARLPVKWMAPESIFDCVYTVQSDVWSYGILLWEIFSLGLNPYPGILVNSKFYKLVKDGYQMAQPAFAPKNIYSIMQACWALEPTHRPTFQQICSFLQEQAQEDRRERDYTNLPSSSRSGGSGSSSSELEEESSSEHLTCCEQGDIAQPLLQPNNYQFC
Sequence of Vascular endothelial growth factor receptor 3 (Homo sapiens) (P35916 whole entry): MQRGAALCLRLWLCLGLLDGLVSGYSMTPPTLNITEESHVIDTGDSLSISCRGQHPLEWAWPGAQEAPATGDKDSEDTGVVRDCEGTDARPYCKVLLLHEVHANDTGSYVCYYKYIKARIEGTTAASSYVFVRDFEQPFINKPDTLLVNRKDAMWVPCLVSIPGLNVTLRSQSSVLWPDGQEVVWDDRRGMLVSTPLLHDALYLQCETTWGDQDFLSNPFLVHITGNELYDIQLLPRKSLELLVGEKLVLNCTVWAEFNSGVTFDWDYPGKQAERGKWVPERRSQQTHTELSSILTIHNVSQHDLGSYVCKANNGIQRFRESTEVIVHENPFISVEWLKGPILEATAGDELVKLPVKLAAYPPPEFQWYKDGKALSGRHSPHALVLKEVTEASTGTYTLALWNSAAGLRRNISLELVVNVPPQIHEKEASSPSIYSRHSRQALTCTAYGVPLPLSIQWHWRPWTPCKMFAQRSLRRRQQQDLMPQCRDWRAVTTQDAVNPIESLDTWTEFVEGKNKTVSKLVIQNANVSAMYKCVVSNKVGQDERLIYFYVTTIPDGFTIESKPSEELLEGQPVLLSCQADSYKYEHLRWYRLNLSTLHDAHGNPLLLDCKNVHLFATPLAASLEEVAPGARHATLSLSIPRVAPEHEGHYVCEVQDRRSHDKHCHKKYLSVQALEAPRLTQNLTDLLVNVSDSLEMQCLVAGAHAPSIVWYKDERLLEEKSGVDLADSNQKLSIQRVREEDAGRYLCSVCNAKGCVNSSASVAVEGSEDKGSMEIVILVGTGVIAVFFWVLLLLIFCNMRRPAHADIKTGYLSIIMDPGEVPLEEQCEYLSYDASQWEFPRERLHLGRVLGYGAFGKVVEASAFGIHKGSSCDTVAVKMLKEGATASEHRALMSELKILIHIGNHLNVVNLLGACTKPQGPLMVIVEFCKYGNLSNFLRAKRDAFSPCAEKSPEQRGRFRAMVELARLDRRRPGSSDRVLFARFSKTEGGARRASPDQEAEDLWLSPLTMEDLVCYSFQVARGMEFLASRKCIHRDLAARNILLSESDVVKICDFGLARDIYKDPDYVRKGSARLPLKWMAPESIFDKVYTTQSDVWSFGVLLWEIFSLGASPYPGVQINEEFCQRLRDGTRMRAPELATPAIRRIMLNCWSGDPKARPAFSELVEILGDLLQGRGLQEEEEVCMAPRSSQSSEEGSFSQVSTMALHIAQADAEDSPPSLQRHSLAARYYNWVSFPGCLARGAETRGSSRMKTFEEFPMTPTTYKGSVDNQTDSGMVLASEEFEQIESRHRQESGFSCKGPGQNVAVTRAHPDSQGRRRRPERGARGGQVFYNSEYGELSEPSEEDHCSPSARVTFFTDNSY
Sequence of Tyrosine-protein kinase Fyn (Homo sapiens) (P06241 2-537 limits assumed): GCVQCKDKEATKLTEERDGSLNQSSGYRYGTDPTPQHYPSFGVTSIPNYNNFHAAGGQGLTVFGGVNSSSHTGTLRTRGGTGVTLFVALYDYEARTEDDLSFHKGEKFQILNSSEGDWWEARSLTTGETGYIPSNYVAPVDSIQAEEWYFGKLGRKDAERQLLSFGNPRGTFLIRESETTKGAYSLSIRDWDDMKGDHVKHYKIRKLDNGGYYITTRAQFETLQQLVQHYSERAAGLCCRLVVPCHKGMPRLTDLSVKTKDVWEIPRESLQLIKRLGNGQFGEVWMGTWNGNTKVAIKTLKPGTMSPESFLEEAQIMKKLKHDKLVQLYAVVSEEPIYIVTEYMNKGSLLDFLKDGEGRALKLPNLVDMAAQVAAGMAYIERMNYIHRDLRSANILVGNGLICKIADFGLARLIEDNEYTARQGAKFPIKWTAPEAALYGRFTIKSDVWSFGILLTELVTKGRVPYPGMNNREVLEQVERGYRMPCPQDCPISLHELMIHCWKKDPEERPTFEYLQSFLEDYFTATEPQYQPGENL
Sequence of Tyrosine-protein kinase HCK (Homo sapiens) (P08631 2-526 limits assumed): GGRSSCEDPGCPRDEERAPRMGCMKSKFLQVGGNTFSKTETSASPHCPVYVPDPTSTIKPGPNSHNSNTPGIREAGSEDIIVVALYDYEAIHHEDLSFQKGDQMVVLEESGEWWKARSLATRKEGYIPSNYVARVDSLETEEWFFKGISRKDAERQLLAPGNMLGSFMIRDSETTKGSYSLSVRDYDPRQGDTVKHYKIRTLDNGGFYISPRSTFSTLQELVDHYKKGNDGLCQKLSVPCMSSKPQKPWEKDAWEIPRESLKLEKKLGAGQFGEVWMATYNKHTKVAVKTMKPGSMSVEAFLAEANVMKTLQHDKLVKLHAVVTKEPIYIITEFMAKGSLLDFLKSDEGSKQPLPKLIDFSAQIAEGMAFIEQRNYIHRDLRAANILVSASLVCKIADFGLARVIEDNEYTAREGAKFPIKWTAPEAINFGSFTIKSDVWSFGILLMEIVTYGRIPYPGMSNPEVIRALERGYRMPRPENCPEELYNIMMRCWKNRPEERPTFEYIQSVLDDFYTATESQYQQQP
Sequence of Insulin receptor-related protein (Homo sapiens) (P14616 27-742 limits assumed): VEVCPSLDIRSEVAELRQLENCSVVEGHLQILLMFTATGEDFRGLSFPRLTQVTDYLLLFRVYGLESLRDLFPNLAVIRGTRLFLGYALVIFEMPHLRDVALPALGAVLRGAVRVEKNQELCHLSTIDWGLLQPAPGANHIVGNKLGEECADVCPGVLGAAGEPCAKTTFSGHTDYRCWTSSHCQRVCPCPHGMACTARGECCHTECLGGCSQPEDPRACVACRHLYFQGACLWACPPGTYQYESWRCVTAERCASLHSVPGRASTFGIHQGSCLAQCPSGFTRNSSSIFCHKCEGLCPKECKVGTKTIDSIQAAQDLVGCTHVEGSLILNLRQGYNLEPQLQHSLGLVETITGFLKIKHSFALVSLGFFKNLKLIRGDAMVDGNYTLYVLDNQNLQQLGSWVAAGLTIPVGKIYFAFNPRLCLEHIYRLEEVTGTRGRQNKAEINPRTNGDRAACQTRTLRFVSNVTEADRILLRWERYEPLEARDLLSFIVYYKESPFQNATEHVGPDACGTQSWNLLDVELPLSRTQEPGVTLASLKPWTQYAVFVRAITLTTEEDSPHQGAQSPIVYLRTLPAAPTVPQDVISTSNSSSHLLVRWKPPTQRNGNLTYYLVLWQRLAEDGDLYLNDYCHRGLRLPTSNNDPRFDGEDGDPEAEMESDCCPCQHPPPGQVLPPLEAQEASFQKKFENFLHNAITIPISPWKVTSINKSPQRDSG
Sequence of Insulin receptor-related protein (Homo sapiens) (P14616 747-1297 limits assumed): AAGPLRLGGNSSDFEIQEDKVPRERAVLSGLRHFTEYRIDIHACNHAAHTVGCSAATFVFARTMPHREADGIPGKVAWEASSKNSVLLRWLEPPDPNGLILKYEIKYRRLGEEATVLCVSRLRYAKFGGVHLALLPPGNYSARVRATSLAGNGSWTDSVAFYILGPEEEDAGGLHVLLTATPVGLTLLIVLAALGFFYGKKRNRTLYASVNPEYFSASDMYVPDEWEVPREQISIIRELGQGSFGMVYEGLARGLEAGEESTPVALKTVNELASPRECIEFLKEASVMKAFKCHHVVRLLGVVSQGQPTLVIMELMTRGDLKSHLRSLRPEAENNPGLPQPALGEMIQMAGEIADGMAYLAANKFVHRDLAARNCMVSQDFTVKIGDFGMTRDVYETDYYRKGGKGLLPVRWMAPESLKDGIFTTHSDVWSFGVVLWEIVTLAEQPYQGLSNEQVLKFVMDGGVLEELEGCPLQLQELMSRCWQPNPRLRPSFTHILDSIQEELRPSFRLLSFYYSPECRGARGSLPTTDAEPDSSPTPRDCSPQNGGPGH

For the compound `COc1cc2ncn(-c3cc(OCc4ccccc4C(F)(F)F)c(C(C)=O)s3)c2cc1OC`, the inhibition in [1] was 5.55%; in [2], 20.5%; in [3] it was 67.7%; in assay [4], 6.18%; in assay [5] it was 2.27%; in assay [6], 3.53%. For the same compound, the inhibition in [7] was 5.96%; in assay [8] it was 0.38%; in assay [9], 10.8%; in assay [10] it was 1.85%; in assay [11] it was 8.03%; in assay [12] it was 5.79%. In addition, the inhibition in assay [13] is 9.81%; in assay [14], -2.34%; in assay [15] it was 1.09%; in assay [16], -1.39%; in [17], -0.63%; in assay [18] it was 5%. Also, the inhibition in assay [19] was found to be 3.18%; in assay [20], 0.57%.
Turning to `Nc1nccc(-c2c(-c3ccc(F)cc3)ncn2C2CCC(O)CC2)n1` (stereo not given), the inhibition in assay [1] is -1.68%; in [2], -2.32%; in assay [3], -1.2%; in [4], -4.27%; in assay [5] it was 0.98%; in [6] it was 1.39%. For the same compound, the inhibition in [7] was -0.22%; in assay [8] it was 2.19%; in [9], 14.7%; in [10], 1.57%; in [11], 6.58%; in assay [12] it was 1.96%. The inhibition in [13] was 12.7%; in [14], -1.46%; in [15] it was -1.17%; in assay [16], 0.89%; in assay [17], -0.36%; in assay [18], -0.97%. Besides, the inhibition in assay [19] is -2.71%; in assay [20] it was -0.36%.
As for `Cc1ccc(NC(=O)c2ccoc2)cc1-c1ccc(C(=O)NCC2CC2)cc1`, the inhibition is 4.64% in [1]; 2.06% in [2]; -0.9% in [3]; 4.04% in assay [4]; 5.74% in assay [5]; 0.17% in assay [6]. For the same compound, the inhibition in assay [7] was 6.22%; in assay [8], -2.68%; in assay [9], 2.71%; in assay [10], 0.65%; in assay [11] it was 1.16%; in [12], 4.54%. In addition, the inhibition in assay [13] was 5.55%; in assay [14] it was 2.46%; in assay [15], 1.25%; in assay [16] it was 1.81%; in assay [17], 3.42%; in [18], 0.32%. For the same compound, the inhibition is 0.32% in [19] and -0.83% in assay [20].
As for `N#Cc1ccc(Oc2nccc(-c3c(-c4ccc(F)cc4)ncn3C3CCNCC3)n2)cc1`, the inhibition in [1] was 9.35%; in assay [2], 4.8%; in assay [3], 4.75%; in assay [4] it was 8.02%; in [5], 4.07%; in assay [6] it was -3.29%. Moreover, the inhibition was -0.83% in assay [7]; 0.11% in assay [8]; 9.12% in assay [9]; -0.87% in assay [10]; 3.01% in assay [11]; 5.66% in assay [12]. Also, the inhibition in assay [13] is 5.1%; in assay [14], -0.43%; in assay [15] it was 0.96%; in assay [16] it was 3.29%; in [17], 3.86%; in assay [18] it was 3.14%. Also, the inhibition in assay [19] was 4.24%; in assay [20], -0.47%.

Usually inhibition stands for the change of the read-out against control, counted positive when it falls.
